INHIBITION data for 29 molecules are collected here from ChEMBL document CHEMBL4513216, “Probing the Open Global Health Chemical Diversity Library for Multistage-Active Starting Points for Next-Generation Antimalarials” (ACS Infect Dis, 2020).

Screen size: about 69,000 compounds; about 8,600 (12%) showed an effect of 50% or more. For the sample, strong results were picked, then their nearest neighbours and some compounds at random.

The subject of the assay is Plasmodium berghei. Description: Screen against P. berghei liver stage (PbLuc), transformed with Luciferase, at 10uM. It is filed as functional, HepG2. Conditions: tested at 10 uM.
Take `O=C(c1cnoc1)N1CCC[C@]2(C[C@@H](OCc3ccccn3)CO2)C1`: the INHIBITION turned out to be 8.47%.

On to `Cc1noc(C[C@@H]2COC[C@H]3CN(S(=O)(=O)C4CC4)C[C@@H]23)n1`, for which the INHIBITION is given as 24.9%.

As for `Cc1noc(-c2ccc(N(C)Cc3ccncn3)nc2)n1`, the INHIBITION worked out at 26.4%.

With `CCn1cnnc1CNC(=O)c1cc(Cl)ccc1OC`, the INHIBITION was found to be -9.98%.

As to `O=S(=O)(Cc1ccccc1)c1nnc(N2CCCC2)s1`, the INHIBITION was 53.8%.

Turning to `Cc1ccc(OCCn2cnc3oc(C)c(C(=O)O)c3c2=O)cc1`, the INHIBITION is reported as -1.04%.

With `O=C(Cc1csc(-c2ccccc2Cl)n1)NCc1cccc(C(=O)O)c1`, the INHIBITION came out at 17.1%.

For the molecule `O=C(CCCn1ccnc1)NC1CCCN(c2ccccc2Cl)C1` (centres undefined), the INHIBITION was found to be 88%.

`COCCOCC1(CNCc2ccc(F)cc2)C[C@@H](O)[C@@H](O)C1` (some centres undefined): the INHIBITION is -43%.

As to `Cc1nc(CN(C)c2nc3c(cnn3C(C)(C)C)c(=O)[nH]2)cs1`, the INHIBITION is 36.2%.

For `Cc1ccc(C(=O)N2CCc3ncnc(-c4cnn(C)c4)c3CC2)cn1`, the INHIBITION stood at -64.6%.

As for `CCOCC1CN(CC2CC2)Cc2nn(CC3CC3)cc21` (centres undefined), the INHIBITION was determined as 29%.

Turning to `Cc1nc(CN(C)CC(c2cccs2)N2CCOCC2)no1` (centres undefined), the INHIBITION amounted to 15.3%.

Regarding `O=C(NCCNc1cnccn1)N1CCCCCC1`, the INHIBITION is reported as 47%.

As to `CN(C)CCO[C@@H]1CC[C@H]2[C@H]1OCCN2C(=O)COc1ccccc1`, the INHIBITION was determined as 22.2%.

Turning to `Cc1ccc(C(=O)N2Cc3c(CN4CCCCC4)nn(C)c3C2)cc1C`, the INHIBITION is 65.4%.

Turning to `Cc1nonc1CN(C)Cc1cnn(-c2ccc(F)cc2)c1`, the INHIBITION is recorded as -23.4%.

As to `N#Cc1cccc(OCC(=O)N(Cc2ccsc2)C2CC2)c1`, the INHIBITION worked out at 54.5%.

On to `O=C(CSc1nccc(-c2ccc3c(c2)OCO3)n1)N1CCOCC1`, for which the INHIBITION is reported as -47.8%.

As for `COc1cc(C(C)=O)ccc1OCC(=O)N(Cc1ccsc1)C1CC1`, the INHIBITION came to -16%.

As to `O=C(c1cc(=O)n(-c2ccccc2)[nH]1)N1CCOCC(O)C1` (centres undefined), the INHIBITION came to 0.546%.

`CS(=O)(=O)N1CCN(c2ccc3ccc(C(=O)NC4CC4)cn23)CC1`: the INHIBITION was 22.3%.

On to `c1ccc(CCc2n[nH]c(CCN3CCCCC3)n2)cc1`, for which the INHIBITION was 38.5%.

Take `CC(C)NC(=O)C1CN(C(=O)Nc2cccc(F)c2)CC12CCOCC2` (centres undefined): the INHIBITION came to 17.1%.

As to `O=C(Cc1ccc2c(c1)OCCO2)NC1CCCCC1`, the INHIBITION came to -53.2%.

In the case of `Cc1ccc(S(=O)(=O)N[C@H](CO)C(C)C)cc1N(C)C`, the INHIBITION was 6.94%.

Consider `CC(C)C(O)C1(CNC(=O)Nc2ccc(CN3CCOC3=O)cc2)CC1` (centres undefined), for which the INHIBITION amounted to 65.3%.

For the molecule `COc1ccc(C(=O)N(C)Cc2cccc(C#N)c2)c(OC)c1OC`, the INHIBITION was determined as 50.1%.

Take `CC(C)(O)CN1CCN(C(=O)c2cccn2Cc2ccncc2)CC1`: the INHIBITION is 19.2%.
